# Pf growth 48h – inhibits P. falciparum growth in the first generation, 48 h; P. falciparum luciferase growth in erythrocytes, 48 h; Potency, µM (titrated, usually from 28.7 µM), for the others: at the highest dose activity change, negative = inhibition, hits mostly inhibitors; 310,000 tested, 5.9% active; AID 504832; also: potency is read from the fitted curve at half-maximal effect; % is scaled to controls: 0 for no effect and ±100 for the full control effect
#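 In quantitative HTS format, infected erythrocytes bearing luciferase-reporter parasites were treated for a single generation at 37 C. Luminescence after adding detection reagent served as the growth measure.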
# SARS PLpro yeast – inhibitors of SARS-CoV papain-like protease in yeast; Potency, µM (titrated, usually from 32.9 µM), for the others: at the highest dose activity, positive = growth rescue, usual class: activators; 330,000 tested, 0.19% active; S. cerevisiae expressing SARS-CoV PLpro, growth rescue; AID 485353; calls by dose curve; also: potency is read from the fitted curve at half-maximal effect; 0% is about no effect; nearly all actives have a fitted effect of over 55% in size
# CHX counter – counter-screen for Shiga toxin inhibitors: cycloheximide protein synthesis inhibition | cell reporter, cycloheximide protein synthesis inhibition counterscreen | max response, % | 300,000 tested, 12% active | AID 2314; in the data active = max response mostly above about 13%, no sharp cut-off; inactive = mostly below about 14%; also: read at 38.3 µM for the half of the compounds with a filed dose; 0% is about no effect
# NS1 function inh – blocks influenza NS1 protein function | Potency, µM (titrated, usually from 46.1 µM), for the others: top-dose activity, positive = more growth | 270,000 tested, 0.4% active; calls by dose curve; also: potency is read from the fitted curve at half-maximal effect; actives are rising curves; nearly all actives have a fitted effect of over 50% in size
#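 Read-out: OD600 growth recovery of NS1-expressing budding yeast. Cells grown overnight at 30C in -URA glucose medium, washed, resuspended and diluted 1:100 in 2% galactose assay medium, pH 6.0. Same strain lacking NS1 served as positive control.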
# Pf growth 96h – P. falciparum growth inhibition at 96 hours | Potency, µM (doses to about 28.7 µM), without a hit: at the highest dose activity change, negative = inhibition, actives largely listed as inhibitors | AID 504834 | P. falciparum luciferase reporter growth, 96 h | 320,000 tested, 6.9% active; also: potency is read from the fitted curve at half-maximal effect; % is scaled to controls: 0 for no effect and ±100 for the full control effect
#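 Compounds incubated with erythrocytes infected by luciferase-expressing P. falciparum (2% hematocrit, 0.05% parasitemia final) for 96 hours, 37 C in 5% CO2. Growth inhibition scored as decreased luciferase luminescence.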
# Shiga toxin inh – inhibitors of Shiga toxin in Vero cells. AID 2315. 290,000 tested, 9.2% active. Vero cells, Shiga toxin protein synthesis inhibition reporter. inhibition, % at 38.7 µM; in the data active = inhibition mostly above about 28%, no sharp cut-off; inactive = mostly below about 43%; also: 0% is about no effect
# * marks the source's active call; other numbers are inactive results; ? = inconclusive; nt = no result given; [ ] = remark or other dose. Most compounds without a hit are left out; they make up all but 21% or so of the library. Unless noted, calls follow the shape of the dose curve; as a rule, active = well fitted inhibition curve with a large enough effect; inconclusive = small, poorly fitted or top-dose-only effect, or another doubt; inactive = no such curve, though single readings can be large or run the other way.
SMILES,Pf growth 48h,SARS PLpro yeast,CHX counter,NS1 function inh,Pf growth 96h,Shiga toxin inh
Cc1onc(-c2c(Cl)cccc2Cl)c1C(=O)N/N=C(\N)COc1ccc(Cl)cc1,2.3µM*,?,-3,-15%,?,20
COc1ccc(C[C@H](O)CN2CCOCC2)cc1,nt,nt,nt,6%,nt,nt
FC(F)C(F)(F)c1cc(-c2ccccc2)n[nH]1,51%,1%,20*,-4%,40%,29
Cn1c(=O)c2c(nc(NCc3ccco3)n2C)n(C)c1=O,8%,-2%,-1,-9%,nt,-22
COc1cc(C)cc(OC)c1/C=C\C(=O)O,nt,nt,nt,-8%,nt,nt
CC(=O)N1CCN(CC(=O)c2ccc(Br)cc2)CC1,0%,-23%,-6,-63%,-7%,14
COc1cc(Nc2cc(C)nc3ncnn23)cc(OC)c1,8.3µM*,2%,-2,0%,10%,9
O=C1C2C3C=CC(C4CC34)C2C(=O)N1c1ccc2c(c1)OCO2 (stereo not given),86%,3%,23,nt,38%,31
Cc1ccc(NS(=O)(=O)c2cccc(C(=O)NCC(c3ccco3)N3CCCCC3)c2)cc1 (stereo not given),?,3%,-2,5%,12µM*,-3
[O-][n+]1c2c(c3c4non(O)c4ccc31)CCCC2,nt,-51%,-6,-116%,12µM*,-17
COc1ccc(N2CCN(CCNC(=O)Nc3ccc(C)c(Cl)c3)CC2)cc1,5%[0.00184 µM],-2%,-5,-5%,?,-6
CS(=O)(=O)N(CC(=O)N1CCOCC1)c1ccccc1,15%,10%,-3,6%,17%,-8
Cc1c(C(=O)Nc2ccc(F)cc2)oc2ccc(S(=O)(=O)N3CC(C)CC(C)C3)cc12 (stereo not given),10µM*,0%,-1,9%,nt,-13
O=C(OC(C(=O)NCC1CCCO1)c1ccccn1)c1cccs1 (stereo not given),nt,-1%,-5,-2%,88%,-21
CCCC(=O)N(CCN1CCOCC1)c1nc2cc(C)c(C)cc2s1,149%,8%,51*,-21%,88%,91*
CC1CN(Cc2cc(=O)n3ccsc3n2)CC(C)O1 (stereo not given),18%,-2%,-3,-1%,12µM*,-14
Cc1csc(=O)n1CC(=O)OCC(=O)Nc1cc(S(=O)(=O)N2CCOCC2)ccc1Cl,4%,0%,nt,nt,-3%,nt
CCc1ccc(-c2nc(CS(=O)CC(=O)NCc3ccc4c(c3)OCO4)c(C)o2)cc1 (stereo not given),28%,?,2,25%,?,2
COc1ccccc1C1NC(=O)c2ccccc2O1 (stereo not given),10%,4%,-2,?,?,-4
NNC(=O)c1cnn(-c2ccccc2)c1-n1cccc1,11%,4%,-2,nt,82%,19
CCc1cccc(NC(=O)CSc2ncccc2C(=O)Oc2ccccc2Cl)c1,nt,nt,-3,nt,nt,-4
N/C(CC(=O)Nc1ccc(F)cc1F)=N\OC(=O)c1cccs1,1%,1%,-2,-1%,0%,13
Cc1ccc(C2C(=O)c3ccccc3C2=O)cc1,-5%,1%,19*,0%,-7%,11
COc1cc(C(=O)OC(C)CN2C(C)CCCC2C)cc(OC)c1OC (stereo not given),-5%,11%,0,-13%,200%,-10
COc1cc(CN2CCC(C(=O)NCCC(C)C)CC2)ccc1OCc1ccccc1,3%,1%,25*,-6%,26%,101*
Cc1cc(C)n(-c2c(F)c(F)c(CO)c(F)c2F)n1,0%,nt,-3,7%,5%,-11
Cc1ccc(OCC(O)CNC2CCCC2)c(C)c1 (stereo not given),?,-3%,2,6%,13µM*,2
O=C(O)CC(NCc1ccco1)C(=O)Nc1cccc(O)c1 (stereo not given),-2%,-3%,-2,-3%,45%,-4
Cc1[nH]c(C)c2c(=O)n(Cc3ccc(Cl)cc3)ncc12,12µM*,1%,0,7%,?,-1
